Bioassay records from PubChem.
Most compounds without a hit are left out; they make up all but 3.7% or so of the library.
TSG101-PTAP inh = qHTS Validation Assay for Inhibitors of HIV-1 Budding by Blocking the Interaction of PTAP/TSG101: Sytravon Library Screen; Tumor susceptibility gene 101 protein (Homo sapiens), Q99816; Potency, µM (doses to about 115 µM), most hits filed as inhibitors; Fluorescence polarization, FITC-PTAP peptide/Tsg101, 20 min; 44,000 tested, under 10 active; AID 1347069, 2019; further: potency means the concentration at half of the fitted maximal effect; 0% is about no effect
Target sequence (Q99816 whole entry, looked up): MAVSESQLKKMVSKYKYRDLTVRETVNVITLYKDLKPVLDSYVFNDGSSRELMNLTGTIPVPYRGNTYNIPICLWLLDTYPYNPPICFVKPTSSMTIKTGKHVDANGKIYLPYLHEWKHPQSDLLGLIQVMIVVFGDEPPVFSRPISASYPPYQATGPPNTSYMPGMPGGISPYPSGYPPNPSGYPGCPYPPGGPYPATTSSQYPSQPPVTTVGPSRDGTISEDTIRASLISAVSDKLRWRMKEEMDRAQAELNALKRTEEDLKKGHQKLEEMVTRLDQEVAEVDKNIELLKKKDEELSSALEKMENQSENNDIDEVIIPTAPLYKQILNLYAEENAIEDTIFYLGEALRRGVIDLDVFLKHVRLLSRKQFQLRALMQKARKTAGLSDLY
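The Tsg101 binding domain, at 10 uM final, is mixed with compound and a FITC peptide bearing the PTAP motif (50 nM final). After 20 min at r.t., polarization is measured; actives defined by CRC class, efficacy cut-off 60% inhibition.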
DRV1 agonist = qHTS for Agonists of Human Resolvin D1 Receptor DRV1; Probable G-protein coupled receptor 32 (Homo sapiens), O75388; CHO-K1 GPR32 beta-arrestin PathHunter luminescence, 90 min; zero percent set by DMSO-only wells; activation, % at 76.9 µM; 48,000 compounds, 2.5% hits; AID 1346428, 2018;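 active means activation of at least 60% and not above a set upper limit, about 1 call in 100 departs from these limits; inconclusive means activation of 40% to 60%, or above that upper limit; inactive means activation under 40%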; further: 0% is about no effect
Target sequence (O75388 whole entry, looked up): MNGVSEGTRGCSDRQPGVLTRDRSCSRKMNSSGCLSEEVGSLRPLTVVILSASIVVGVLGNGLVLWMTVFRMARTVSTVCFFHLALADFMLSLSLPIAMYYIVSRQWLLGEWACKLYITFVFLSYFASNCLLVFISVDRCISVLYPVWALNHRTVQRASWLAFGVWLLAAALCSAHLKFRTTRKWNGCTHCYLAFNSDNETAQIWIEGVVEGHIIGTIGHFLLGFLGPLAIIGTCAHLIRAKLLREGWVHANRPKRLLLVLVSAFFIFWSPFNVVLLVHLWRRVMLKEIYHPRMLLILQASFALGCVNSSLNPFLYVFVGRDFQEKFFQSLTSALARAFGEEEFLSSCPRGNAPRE
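Using DMSO wells as EC0, agonist-induced signal was taken as chemiluminescence from beta-Gal reconstituted upon beta-arrestin recruitment to GPR32 in CHO-K1 cells after 90 min compound treatment.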
B2AR arrestin ag = qHTS assay of beta-arrestin-biased ligands of beta2-adrenergic receptor: NCGC Sytravon Library Screen; Beta-2 adrenergic receptor (Homo sapiens), P07550; HTLA Tango cells, beta-arrestin recruitment, luciferase luminescence, 18 h; Potency, µM (titrated, usually from 46.1 µM), actives largely listed as activators; 44,000 tested, under 10 active; AID 1347077, 2019;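 further: potency means the concentration at half of the fitted maximal effect; 0% = DMSO and full agonism = EC100 isoproterenol or metaproterenol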
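First, Tango cells carrying beta2-AR and beta-arrestin fusions received compound up to 46 microM. After 18 hr at 37 degrees C, luciferase substrate was added for 15 minutes, then luminescence gave %Activity for curve fitting.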
HTT-AS promoter = Primary qHTS for Identification of Small Molecule Activators of Huntingtin-Antisense Promoter Activity | HEK293 HTT-AS promoter firefly luciferase reporter, 24 h; response scale: percent change from vehicle, -100% = no light | Potency, µM (top dose mostly 57.5 µM), inactives show top-dose activity change, positive = activation, most hits filed as activators | 48,000 compounds, 0.24% hits; further: potency means the concentration at half of the fitted maximal effect; nearly all actives have a fitted effect of over 55% in size
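HEK293 Fluc reporter, 2,500 cells/well, 24 h pre-culture; cpds up to 57.5 uM final, 24 h 37 degrees C; Dual-Glo, 10 min RT; normalized vehicle = 0%, zero RLU = -100%.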
GALK inhibitor = qHTS Assay for Inhibitors of Human Galactokinase (GALK): NCGC Sytravon Library Screen; 44,000 tested, under 10 active; Potency, µM (highest dose often 57.5 µM), for the others: top-dose activity, negative = inhibition, most hits filed as inhibitors; AID 1347072, 2019; P51570; recombinant GALK, Kinase-Glo ATP luminescence, 1 h;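 further: plate controls were full GALK reaction for no effect and reaction lacking GALK for full effect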
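Luminescent ATP-depletion readout (Kinase-Glo Plus) after 1 h room-temperature incubation of human GALK (5 nM) with galactose 100 µM and ATP 35 µM, pH 8.0 HEPES/Mg2+ buffer; compounds tested in qHTS format.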
HTT prom inh = Primary qHTS for Identification of Small Molecule Inhibitors of Huntingtin Promoter Activity | 48,000 compounds, 0.93% hits | HEK293 HTT promoter firefly luciferase reporter, 24 h | Potency, µM (doses to about 57.5 µM), inactives show at the top dose activity change, negative = inhibition, actives largely listed as inhibitors; further: potency means the concentration at half of the fitted maximal effect; nearly all actives have a fitted effect of over 50% in size
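HEK293 luciferase promoter-reporter cells (2,500/well) plated 24 h, then compounds added at up to 57.5 uM final for 24 h at 37 °C. Firefly luminescence by Dual-Glo, normalized to vehicle (0%) and zero RLU (-100%).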
Active calls of the source: *; [ ] = another dose, or the depositor's remark. Unless noted, the call rests on the fitted dose curve; in most records, active means well fitted curve in the direction sought with a large enough effect; inconclusive means small, poorly fitted or top-dose-only effect, or another doubt; inactive means no such curve, though single readings can be large; an effect the other way counts as inactive or inconclusive.

How did CN(C/C=C/c1ccccc1)Cc1cccc2ccccc12 do in these assays?
DRV1 agonist: 117*; HTT-AS promoter: -26%; HTT prom inh: -8%

How did COc1ccc(-c2cc(C(=O)Nc3c(C)nn(Cc4ccccc4C)c3C)no2)cc1 do in these assays?
TSG101-PTAP inh: inactive; DRV1 agonist: 24; B2AR arrestin ag: inactive; GALK inhibitor: 0%

Results for O=C1OC2(c3ccc(O)cc3Oc3cc(O)ccc32)c2ccccc21 ?
DRV1 agonist: 111*; HTT-AS promoter: -7%; HTT prom inh: 9%

How did O=C(NCCc1csc(-c2ccc(F)cc2)n1)c1ccco1 do in these assays?
TSG101-PTAP inh: inactive; DRV1 agonist: 109*; B2AR arrestin ag: inactive; HTT-AS promoter: -4%; GALK inhibitor: 1%; HTT prom inh: -12%

What do the screens show for `CC(C)(C)c1ccc(C(=O)NCC(c2cccs2)S(=O)(=O)c2cccs2)cc1` (stereo not drawn)?
TSG101-PTAP inh: inactive; DRV1 agonist: -8; B2AR arrestin ag: inactive; HTT-AS promoter: -31%; GALK inhibitor: 0%; HTT prom inh: inconclusive

How did Cc1c(CCOc2ccc(C(=O)O)cc2)c2cc(Cl)ccc2n1C(c1ccccc1)c1ccccc1 do in these assays?
HTT-AS promoter: -12%; HTT prom inh: -3%

What do the screens show for `Cc1cc(Nc2cccc(O)c2)c2cccc(Br)c2n1`?
TSG101-PTAP inh: inactive; DRV1 agonist: 119*; B2AR arrestin ag: inactive; HTT-AS promoter: -5%; GALK inhibitor: 6%; HTT prom inh: 4%

How did CCCOc1cccc(C(=O)Nc2ccc(-c3nc4ccccc4o3)cc2)c1 do in these assays?
TSG101-PTAP inh: inactive; DRV1 agonist: 108*; B2AR arrestin ag: inactive; HTT-AS promoter: -15%; GALK inhibitor: 0%; HTT prom inh: 9%

What do the screens show for `COc1ccc(-c2nc3ccccc3s2)cc1NC(=O)c1ccccc1F`?
TSG101-PTAP inh: inactive; DRV1 agonist: -3; B2AR arrestin ag: inactive; HTT-AS promoter: -9%; GALK inhibitor: 8%; HTT prom inh: -1%

What do the screens show for `CCOC(=O)c1c(C)[nH]c(C)c1S(=O)(=O)N1CCN(c2ccc(Cl)cc2)CC1`?
TSG101-PTAP inh: inactive; DRV1 agonist: 68*; B2AR arrestin ag: inactive; HTT-AS promoter: -22%; GALK inhibitor: -4%; HTT prom inh: inconclusive

Results for Cc1c(Cn2c(C)nc3c(C(=O)O)cc(N4CCOCC4)cc32)cccc1C(F)(F)F ?
HTT-AS promoter: -31%; HTT prom inh: -14%

Results for CCn1ccc2c(OCC(=O)Nc3ccccc3C(F)(F)F)cccc2c1=O ?
TSG101-PTAP inh: inactive; DRV1 agonist: 85*; B2AR arrestin ag: inactive; HTT-AS promoter: -34%; GALK inhibitor: -5%; HTT prom inh: inconclusive

Results for Cc1ccc(NC(=O)c2c(NC(=O)C(F)(F)F)sc3c2CCCCC3)cc1 ?
TSG101-PTAP inh: inactive; DRV1 agonist: 62*; B2AR arrestin ag: inactive; HTT-AS promoter: -94%; GALK inhibitor: 0%; HTT prom inh: 1.4µM*

What do the screens show for `COc1ccc(CCNC(=O)c2ccc3[nH]c(C)c(C)c3c2)cc1OC`?
TSG101-PTAP inh: inactive; DRV1 agonist: 113*; B2AR arrestin ag: inactive; HTT-AS promoter: 2%; GALK inhibitor: -2%; HTT prom inh: inconclusive

What do the screens show for `COc1cc(Cl)c(S(=O)(=O)N2CCN(c3c(C)cccc3C)CC2)cc1Cl`?
TSG101-PTAP inh: inactive; DRV1 agonist: -9; B2AR arrestin ag: inactive; HTT-AS promoter: -24%; GALK inhibitor: 9%; HTT prom inh: -7%

What do the screens show for `COc1ccc(COC(=O)c2[nH]c3c(c2C)C(=O)CC(c2ccc(OC)c(OC)c2)C3)cc1` (stereo not drawn)?
TSG101-PTAP inh: inactive; DRV1 agonist: 7; B2AR arrestin ag: inactive; HTT-AS promoter: -74%; GALK inhibitor: -9%; HTT prom inh: 10µM*

Results for Cc1c(C(=O)Nc2ccc(N3C[C@@H](C)O[C@@H](C)C3)nc2)cccc1-c1ccc(OC(F)(F)F)cc1 ?
HTT-AS promoter: 4%; HTT prom inh: 6%

What do the screens show for `Cc1ccc(C(=O)Nc2nnc(SCc3cc(=O)c4c(C)ccc(C)c4[nH]3)s2)cc1`?
TSG101-PTAP inh: inactive; DRV1 agonist: 71*; B2AR arrestin ag: inactive; HTT-AS promoter: -27%; GALK inhibitor: 0%; HTT prom inh: inconclusive

What do the screens show for `CCc1ccc(NC(=O)c2oc3c(c2C)-c2[nH]ncc2CC3)cc1`?
TSG101-PTAP inh: inactive; DRV1 agonist: 5; B2AR arrestin ag: inactive; HTT-AS promoter: inconclusive; GALK inhibitor: inconclusive; HTT prom inh: 80%

Results for COC(=O)c1ccc(O)c2ncc(-c3ccc(C(=O)N4CCN(C)CC4)cc3)cc12 ?
HTT prom inh: -17%

What do the screens show for `NC1(Cc2ccc(Cl)cc2)CCN(c2ncnc3[nH]ccc23)CC1`?
HTT-AS promoter: -36%; HTT prom inh: inconclusive

Results for COc1nnc(-c2ccc(N3CCCCC3)c(NC(=O)c3ccc(C)cc3)c2)c2ccccc12 ?
TSG101-PTAP inh: inactive; DRV1 agonist: 12; B2AR arrestin ag: inactive; HTT-AS promoter: -19%; GALK inhibitor: 3%; HTT prom inh: -16%

What do the screens show for `COc1cccc(NC(=O)CC2Nc3cc(C)c(C)cc3NC2=O)c1` (stereo not drawn)?
TSG101-PTAP inh: inactive; DRV1 agonist: -24; B2AR arrestin ag: inactive; HTT-AS promoter: -1%; GALK inhibitor: 0%; HTT prom inh: -17%

How did COc1cc2oc(=O)c(CC(=O)NCCc3ccccc3F)c(C)c2cc1OC do in these assays?
TSG101-PTAP inh: inactive; DRV1 agonist: 77*; B2AR arrestin ag: inactive; GALK inhibitor: -10%
